Compound activity (PubChem BioAssay)
This is a sample that favours compounds with a hit; in the whole collection about 21% have one here.
Pf growth 48h: P. falciparum growth inhibition at 48 hours (one generation); hit rate 5.9% among 310,000; Potency, µM (top dose mostly 28.7 µM), usual class: inhibitors; P. falciparum luciferase growth in erythrocytes, 48 h
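First compound was added to culture medium, then infected red cells at 0.1% parasitemia and 2% hematocrit (final). After incubation at 37 C under 5% CO2, luciferase detection reagent was dispensed and light output recorded.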
HCMV inh: inhibitors of human cytomegalovirus; activity change, negative = inhibition, % at 57.5 µM; hit rate 4.5% among 410,000; HFF cells, HCMV-luciferase reporter, 72 h; hits give low values; in the data active = activity change below about -60%; inconclusive = no clear call, values can overlap the other calls; inactive = above about -39%
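Two compound doses tested in HFFs infected with HCMV-luciferase, MOI 1 PFU/cell, 72 h at 37C. Lysate luminescence read with OneGlo; data normalized against buffer-only and 10uM Salinomycin inhibitor controls.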
HCV inhibitor: HCV inhibition. Potency, µM (titrated, usually from 41.8 µM), actives largely listed as inhibitors. AID 651820. Huh7.5.1 HCVcc-Cre infection, luciferase reporter, 44 h. hit rate 3.4% among 340,000
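Seed cells (1,000/well) for 4 h; treat with compound and infect with HCVcc-Cre, moi about 0.5. Incubate 44 h, then detect luciferase activity.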
CHX counter: counter-screen for Shiga toxin inhibitors: cycloheximide protein synthesis inhibition. cell reporter, cycloheximide protein synthesis inhibition counterscreen. max response, %. hit rate 12% among 300,000. AID 2314; in the data active = max response mostly above about 13%, no sharp cut-off; inactive = mostly below about 14%; note: read at 38.3 µM for the half of the compounds with a filed dose
Pf growth 96h: inhibits malaria parasite growth, 96 h; hit rate 6.9% among 320,000; AID 504834; P. falciparum luciferase reporter growth, 96 h; Potency, µM (top dose mostly 28.7 µM), usual class: inhibitors
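Erythrocytes infected with luciferase-expressing P. falciparum were dispensed at 2% hematocrit and 0.05% parasitemia (final), then incubated with compounds 96 hours at 37 C in 5% CO2. Luminescence after detection reagent addition reported growth.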
Shiga toxin inh: blocks Shiga toxin action in Vero cells. Vero cells, Shiga toxin protein synthesis inhibition reporter. inhibition, % at 38.7 µM. hit rate 9.2% among 290,000; in the data active = inhibition mostly above about 28%, no sharp cut-off; inactive = mostly below about 43%
Large screens that a line does not name were inactive. Unless noted, calls come from the whole dose curve; as a rule, active = well fitted inhibition curve with a large enough effect; inconclusive = small, poorly fitted or top-dose-only effect, or another doubt; inactive = no such curve, though single readings can be large or run the other way.

CCOC(=O)C1(C)CCN1C(=O)c1ccccc1OC(F)(F)F (centres undefined)	none (no result: Pf growth 48h, HCV inhibitor, CHX counter, Pf growth 96h, Shiga toxin inh)
O=C(NNC(=S)Nc1ccccc1)c1ccco1	none
CCOC(=O)c1cccc(NC(=O)C2CCN(S(=O)(=O)c3cn(C)cn3)CC2)c1	none (no result: Pf growth 48h, HCV inhibitor, CHX counter, Pf growth 96h, Shiga toxin inh)
Fc1ccccc1-c1nc(NCCCN2CCOCC2)c2ccccc2n1	Pf growth 48h inconclusive, Pf growth 96h inconclusive
CCc1nc2c(c(=O)c3ccccc3n2C)c(=O)n1C1CCCCCC1	Pf growth 48h inconclusive, HCMV inh -63.1, HCV inhibitor inconclusive, Pf growth 96h inconclusive
Cc1cc([N+](=O)[O-])ccc1NC(c1nnc(-c2ccccc2)o1)c1ccccc1F (centres undefined)	none (no result: Pf growth 48h, HCV inhibitor, CHX counter, Pf growth 96h, Shiga toxin inh)
CCCCN1C(=O)C(O)(CC(=O)c2ccco2)c2cc(Br)ccc21 (centres undefined)	HCMV inh -75
CN(C)C(=O)c1nnsc1Sc1ccc(Cl)cc1	CHX counter 26, Shiga toxin inh 51
O=C(CN1C(=O)NC(Cc2c[nH]c3ccccc23)C1=O)NCCc1ccccc1 (centres undefined)	HCMV inh inconclusive
O=c1cc(-c2ccccc2)oc2cc(O)ccc12	CHX counter 51, Shiga toxin inh 77 (no result: Pf growth 48h, Pf growth 96h)
C=CCn1c(C)nnc1SCC(=O)c1[nH]c(C)c(C(C)=O)c1C	Pf growth 48h inconclusive, Pf growth 96h inconclusive
COc1ccc(OC)c(NC(=O)CN2C(=O)NC3(CCCc4ccccc43)C2=O)c1 (centres undefined)	Pf growth 96h inconclusive (no result: CHX counter, Shiga toxin inh)
CCCOC1CCCN(C(=O)c2cc(COc3c(F)cccc3F)on2)C1 (centres undefined)	CHX counter 46.8, Shiga toxin inh 92.8
O=C(OCCN1CCOCC1)c1ccc(OCCN2CCOCC2)cc1	none (no result: Pf growth 48h)
COc1cccc(NC(=O)CN(C)CC(=O)c2c(C)[nH]c3ccccc23)c1	Pf growth 48h inconclusive, Pf growth 96h 11.7µM (no result: CHX counter, Shiga toxin inh)
CC(=O)c1ccc(C#CC(C)(C)O)s1	HCMV inh inconclusive
CCOc1ccc(NC(=O)CC(C)O)cc1 (centres undefined)	none (no result: HCV inhibitor, CHX counter, Shiga toxin inh)
O=C(O)C1CCCN1c1ncnc2c1oc1ccccc12 (centres undefined)	CHX counter 43, Shiga toxin inh 49 (no result: Pf growth 96h)
COc1ccc(OC)c(CNC(=O)C2CCN(S(=O)(=O)c3cn(C)cn3)CC2)c1	none (no result: Pf growth 48h, HCV inhibitor, CHX counter, Pf growth 96h, Shiga toxin inh)
COc1cccc(=O)c2c(C)n(-c3ccc(C(=O)O)cc3)c(C)c12	Pf growth 48h inconclusive
O=C(/C=C/c1cccs1)NCc1cccs1	none (no result: Pf growth 48h, CHX counter, Pf growth 96h, Shiga toxin inh)
CC(C)(Cl)C1Cc2cc3ccc(=O)oc3cc2O1 (centres undefined)	CHX counter 31, Shiga toxin inh 47
Cc1ccc(NC(=O)CCNS(=O)(=O)c2ccc3[nH]c(=O)oc3c2)cc1N(C)C	none
Cc1ccc(/C=C/C(=O)NCc2cccs2)c(C)c1	CHX counter 37, Pf growth 96h inconclusive, Shiga toxin inh 53
FC(F)(F)c1cccc(-c2cc3c(Nc4ccncc4)nccc3[nH]2)c1	none (no result: Pf growth 48h, HCV inhibitor, CHX counter, Pf growth 96h, Shiga toxin inh)
CCOC(=O)Nc1ccc2c(c1)N(C(=O)CCN1CCN3CCCC3C1)c1ccccc1CC2 (centres undefined)	Pf growth 96h 15µM
O=C1c2[nH]nc(-c3ccccc3O)c2C(c2ccc(F)cc2)N1CCO (centres undefined)	none (no result: Pf growth 48h, HCV inhibitor, CHX counter, Pf growth 96h, Shiga toxin inh)
O=C(Cc1ccc(NC(=O)C2CCCN(C(=O)c3ccccc3)C2)cc1)Nc1ccc(C(=O)N2CCOCC2)cc1 (centres undefined)	none (no result: Pf growth 48h, CHX counter, Pf growth 96h, Shiga toxin inh)
CCOC(=O)N1CCN(C(=O)Nc2sc3nc4n(c(=O)c3c2C)CCC(C)CC4)CC1 (centres undefined)	Pf growth 48h 12µM, HCV inhibitor inconclusive, Pf growth 96h 13µM
N=c1c2c(-c3ccccc3)c(-c3ccccc3)oc2ncn1CCN1CCOCC1	Pf growth 48h 7.4µM, HCV inhibitor inconclusive, Pf growth 96h 9.3µM
Cc1nn(C)c(C)c1/C=C/C(=O)c1ccccc1	HCV inhibitor inconclusive, CHX counter 26.8, Shiga toxin inh 35.6 (no result: Pf growth 48h)
Nc1ncc(-n2cncn2)c(-c2ccc(Cl)cc2)n1	none
CCCCn1c(N)c(N(CC(C)C)C(=O)CSc2nnc(-c3ccc(Cl)cc3)o2)c(=O)[nH]c1=O	none (no result: CHX counter, Shiga toxin inh)
CC(OC(=O)c1ccc(Cl)c([N+](=O)[O-])c1)C(=O)N1CCN(Cc2ccccc2)CC1 (centres undefined)	Pf growth 48h 12µM, HCV inhibitor inconclusive, Pf growth 96h inconclusive (no result: CHX counter, Shiga toxin inh)
CCOC(=O)N1CCc2c(sc(NC(=O)C3COc4ccccc4O3)c2C(N)=O)C1 (centres undefined)	Pf growth 48h inconclusive, HCMV inh -97, HCV inhibitor 16µM, Pf growth 96h 9.3µM
O=C(NC1CCCN(C2Cc3ccccc3C2)C1)c1ccc(F)cc1Cl (centres undefined)	none
CN(C)c1ccc(-c2nc3cnccn3c2Nc2cccc(C(F)(F)F)c2)cc1	none (no result: Pf growth 48h, HCV inhibitor, CHX counter, Pf growth 96h, Shiga toxin inh)
